# Results as given in PubChem BioAssay (NCATS).
# Several values for one entry are separate records, joined by “and”; a condition that tells them apart may be missing. Equal values may be shown once. Inconclusive results are not listed. Where a call stands in place of a potency, no number is given. The source holds several records for some structures; these can differ, active in one and inactive in another. Activity calls are given as the source filed them. Unless noted, calls come from the whole dose curve; as a rule, active = well fitted curve in the direction sought with a large enough effect; inconclusive = small, poorly fitted or top-dose-only effect, or another doubt; inactive = no such curve, though single readings can be large; an effect the other way counts as inactive or inconclusive.
# Key:
# [1] = P-glycoprotein substrates identified in KB-8-5-11 adenocarcinoma cell line, qHTS therapeutic library screen (AID 1346987); note: nearly all actives have a fitted effect of over 65% in size; note: potency is the fitted concentration of half-maximal effect
# Procedure, shortened: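 Steps: plate 500 KB-8-5-11 cells/well in DMEM + 10% FCS (colchicine removed); pin compounds in dose-response; incubate 72 h, 37 degree C, 5% CO2; add CellTiter-Glo, 5 min; read luminescence.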
# [2] = qHTS for Inhibitors of the Functional Ribonucleoprotein Complex (vRNP) of Lassa (LASV) Arenavirus: LASV Primary Screen - GLuc reporter signal (AID 1347082; calls by dose curve; tested in HEK293 reporter line; note: series mostly up to about 57 µM; nearly all actives have a fitted effect of over 60% in size)
# [3] = qHTS for Inhibitors of the Functional Ribonucleoprotein Complex (vRNP) of Lassa (LASV) Arenavirus: Viability assay - alamar blue signal for LASV Primary Screen (AID 1347083; calls by dose curve; tested in HEK293 reporter line; note: nearly all actives have a fitted effect of over 80% in size; note: potency is the fitted concentration of half-maximal effect)
# [4] = qHTS for Inhibitors of the Functional Ribonucleoprotein Complex (vRNP) of Lymphocytic Choriomeningitis Arenaviruses (LCMV): Viability assay - alamar blue signal for LCMV Primary Screen (AID 1347085; calls by dose curve; tested in HEK293 reporter line; note: nearly all actives have a fitted effect of over 80% in size; note: potency is the fitted concentration of half-maximal effect)
# [5] = biological target: Nucleoprotein (Lymphocytic choriomeningitis virus (strain Armstrong)) (UniProt P09992); experiment: qHTS for Inhibitors of the Functional Ribonucleoprotein Complex (vRNP) of Lymphocytic Choriomeningitis Arenaviruses (LCMV): LCMV Primary Screen - GLuc reporter signal (AID 1347086; calls by dose curve; note: nearly all actives have a fitted effect of over 70% in size; note: potency is the fitted concentration of half-maximal effect)
# [6] = qHTS of pediatric cancer cell lines to identify multiple opportunities for drug repurposing: Primary screen for TC32 cells (AID 1347089); note: nearly all actives have a fitted effect of over 60% in size; note: potency is the fitted concentration of half-maximal effect
# Procedure, shortened: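 A viability screen of TC32 cells was run over 48 h, with primary MIPE doses spanning 0.78 nM–46 µM and NPC doses 0.59 nM–46 µM. ATP luminescence (CellTiter-Glo) served as the read-out.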
# [7] = qHTS of pediatric cancer cell lines to identify multiple opportunities for drug repurposing: Primary screen for SJ-GBM2 cells (AID 1347091); note: potency is the fitted concentration of half-maximal effect
# Procedure, shortened: (§1)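 Eight- or eleven-point concentration series, 48 h treatment at 37 degrees C in growth media; readout CellTiter-Glo luminescence. Potency and efficacy were taken from the concentration-response curves.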
# [8] = NS1 protein of Zika virus - qHTS assay to identify small molecule inhibitors in human HEK 293 cells (AID 1347053); note: nearly all actives have a fitted effect of over 55% in size; note: potency is the fitted concentration of half-maximal effect
# Procedure, shortened: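 HEK 293; 20 h pre-culture, 37 C/5% CO2; cpd 1 h pre-infection; ZIKV MR766, MOI = 0.5, 24 h, 37 C; TR-FRET NS1 readout (two anti-NS1 Abs); norm. to no-virus vs infected.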
# [9] = qHTS of pediatric cancer cell lines to identify multiple opportunities for drug repurposing: Primary screen for DAOY cells (AID 1347090); note: nearly all actives have a fitted effect of over 55% in size; note: potency is the fitted concentration of half-maximal effect
# Procedure, shortened: as §1
# [10] = qHTS of pediatric cancer cell lines to identify multiple opportunities for drug repurposing: Primary screen for A673 cells (AID 1347092); note: nearly all actives have a fitted effect of over 45% in size; note: potency is the fitted concentration of half-maximal effect
# Procedure, shortened: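 Titration-based qHTS on A673 cells: MIPE compounds spanned 11 points (0.78 nM to 46 µM final), NPC compounds 8 points (0.59 nM to 46 µM final). Viability after 48 h was measured by ATP luminescence.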
# [11] = Natriuretic polypeptide receptor (hNpr1) antagonism - Pilot counterscreen GloSensor control cell line (AID 1347045; calls by dose curve; note: series mostly up to about 38 µM)
# Procedure, shortened: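 Luminescence was read before and 20 min after adding 50 uM SNP, which stimulates soluble guanylyl cyclase. The HEK293 cells expressing the GloSensor cGMP sensor had been preloaded with 2% reagent for 2 h and treated with compound.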
# [12] = biological target: Atrial natriuretic peptide receptor 1 (Homo sapiens) (UniProt P16066); experiment: Natriuretic polypeptide receptor (hNpr1) antagonism - Pilot screen (AID 1347049; calls by dose curve;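 note: agonist-evoked cGMP luminescence read 20 min after hNppA addition; series mostly up to about 58 µM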)
# Procedure, shortened: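 HEK293 cells co-expressing hNpr1 and the GloSensor pGS-40F cGMP luciferase sensor were preloaded with 2% GloSensor reagent for 2 h. Compounds were added for 30 min at room temperature, then cells were stimulated with 0.1 nM hNppA for 20 min before luminescence readout.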
# [13] = biological target: Atrial natriuretic peptide receptor 2 (Homo sapiens) (UniProt P20594); experiment: Natriuretic polypeptide receptor (hNpr2) antagonism - Pilot subtype selectivity assay (AID 1347050; calls by dose curve)
# Procedure, shortened: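 cGMP-sensor HEK293/hNpr2 cells; 2% GloSensor reagent 2 h RT; compounds 30 min; baseline luminescence read; 1 nM hNppC agonist 20 min RT; final luminescence read by CCD camera. Antagonism = reduced post-agonist signal.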
# [14] = biological target: T1, Tyrosine-protein phosphatase non-receptor type substrate 1 (Homo sapiens) + Leukocyte surface antigen CD47 (Homo sapiens) (UniProt P78324+Q08722); experiment: CD47-SIRPalpha protein protein interaction - LANCE assay qHTS validation (AID 1347057; active = well fitted curve in the direction sought with a large enough effect in the signal ratio, with a control signal flat, not every such curve was filed as active; the % refers to the signal ratio; note: series mostly up to about 38 µM)
# Procedure, shortened: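 First, His-tagged CD47 and Eu-labelled anti-His antibody met the compound for 30 min; next, site-specifically biotinylated SIRPalpha was added for 30 min; finally streptavidin-APC was added before reading the TR-FRET ratio.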
# [15] = biological target: T1, Tyrosine-protein phosphatase non-receptor type substrate 1 (Homo sapiens) + Leukocyte surface antigen CD47 (Homo sapiens); experiment: CD47-SIRPalpha protein protein interaction - HTRF assay qHTS validation (AID 1347058; active = well fitted curve in the direction sought with a large enough effect in the signal ratio, not every such curve was filed as active; the % refers to the signal ratio; note: series mostly up to about 38 µM)
# Procedure, shortened: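 TR-FRET read (Ch1/Ch2 ratio) of soluble extracellular CD47 and Avi-biotinylated SIRPalpha domains in PBS pH 7.4 with 0.05% IGEPAL; 7-point compound titration. Sequential 30 min room-temperature steps; non-biotinylated SIRPalpha as control inhibitor.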
# [16] = biological target: T1, Tyrosine-protein phosphatase non-receptor type substrate 1 (Homo sapiens) + Leukocyte surface antigen CD47 (Homo sapiens); experiment: CD47-SIRPalpha protein protein interaction - Alpha assay qHTS validation (AID 1347059);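 note: bead proximity luminescence from CD47 binding SIRPalpha after compound preincubation with SIRPalpha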
# Procedure, shortened: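 Soluble extracellular domains: Avi-tag biotinylated SIRPalpha (25 nM) preincubated 30 min RT with compound, then 6His-CD47 (12.5 nM) 30 min; Ni-NTA acceptor and streptavidin donor beads (10 ug/mL) 30 min, AlphaScreen read. PBS pH 7.4, 0.05% IGEPAL.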
# [17] = biological target: Parathyroid hormone/parathyroid hormone-related peptide receptor (Homo sapiens) (UniProt Q03431); experiment: qHTS for PTHR1 Agonists: Optimization Screen against the NCGC LOPAC library (AID 1347079);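 note: GloSensor cAMP luminescence in HEK-293 GP2 cells expressing human PTHR1 with IBMX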
# Procedure, shortened: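 Agonist readout: GloSensor cAMP luminescence, read after 15 min at room temperature. HEK-293-derived GP2 line carries PTHR1; compounds tested as a titration for 1 hr at 37C in presence of IBMX. M-PTH (1-15) served as control.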
# Parathyroid hormone/parathyroid hormone-related peptide receptor (Homo sapiens), sequence (Q03431 whole entry, looked up): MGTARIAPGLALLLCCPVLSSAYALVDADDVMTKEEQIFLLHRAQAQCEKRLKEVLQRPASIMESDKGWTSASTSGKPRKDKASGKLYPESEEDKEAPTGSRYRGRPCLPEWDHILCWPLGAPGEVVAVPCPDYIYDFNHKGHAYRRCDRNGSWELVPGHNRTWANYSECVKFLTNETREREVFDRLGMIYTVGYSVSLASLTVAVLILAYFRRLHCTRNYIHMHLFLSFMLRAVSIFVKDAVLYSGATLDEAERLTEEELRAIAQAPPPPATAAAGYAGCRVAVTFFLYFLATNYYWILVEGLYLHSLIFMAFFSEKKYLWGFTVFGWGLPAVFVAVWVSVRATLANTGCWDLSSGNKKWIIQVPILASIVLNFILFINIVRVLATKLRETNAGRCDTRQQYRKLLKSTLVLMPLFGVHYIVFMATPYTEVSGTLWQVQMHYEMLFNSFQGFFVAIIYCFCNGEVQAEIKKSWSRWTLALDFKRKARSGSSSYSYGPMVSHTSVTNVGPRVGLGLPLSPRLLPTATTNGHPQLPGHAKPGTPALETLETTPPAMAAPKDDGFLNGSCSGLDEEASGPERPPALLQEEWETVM
# T1 sequence (P78324 whole entry, looked up): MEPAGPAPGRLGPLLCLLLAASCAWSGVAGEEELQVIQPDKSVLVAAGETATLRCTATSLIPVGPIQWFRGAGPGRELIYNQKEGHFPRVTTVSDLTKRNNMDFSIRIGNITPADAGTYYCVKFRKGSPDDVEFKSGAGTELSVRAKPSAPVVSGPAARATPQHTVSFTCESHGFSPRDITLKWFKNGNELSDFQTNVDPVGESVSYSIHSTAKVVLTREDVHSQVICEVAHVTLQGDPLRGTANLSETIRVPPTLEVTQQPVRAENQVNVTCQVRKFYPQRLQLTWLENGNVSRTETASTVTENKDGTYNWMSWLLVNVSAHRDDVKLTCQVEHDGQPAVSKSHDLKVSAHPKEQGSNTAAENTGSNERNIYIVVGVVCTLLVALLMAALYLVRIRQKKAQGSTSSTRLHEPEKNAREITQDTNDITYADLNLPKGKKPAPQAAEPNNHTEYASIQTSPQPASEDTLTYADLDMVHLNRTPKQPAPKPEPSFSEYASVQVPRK
# T1 sequence (Q08722 whole entry, looked up): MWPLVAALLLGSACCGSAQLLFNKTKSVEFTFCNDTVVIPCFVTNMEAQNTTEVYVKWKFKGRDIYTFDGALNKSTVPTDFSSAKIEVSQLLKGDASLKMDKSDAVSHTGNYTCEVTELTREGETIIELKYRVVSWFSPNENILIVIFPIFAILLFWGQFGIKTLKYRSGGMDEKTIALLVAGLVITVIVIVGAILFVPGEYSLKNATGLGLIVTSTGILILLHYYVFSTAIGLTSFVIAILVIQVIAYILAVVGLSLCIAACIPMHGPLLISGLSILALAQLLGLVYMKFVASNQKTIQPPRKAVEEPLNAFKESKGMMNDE
# Nucleoprotein (Lymphocytic choriomeningitis virus (strain Armstrong)), sequence (P09992 whole entry, looked up): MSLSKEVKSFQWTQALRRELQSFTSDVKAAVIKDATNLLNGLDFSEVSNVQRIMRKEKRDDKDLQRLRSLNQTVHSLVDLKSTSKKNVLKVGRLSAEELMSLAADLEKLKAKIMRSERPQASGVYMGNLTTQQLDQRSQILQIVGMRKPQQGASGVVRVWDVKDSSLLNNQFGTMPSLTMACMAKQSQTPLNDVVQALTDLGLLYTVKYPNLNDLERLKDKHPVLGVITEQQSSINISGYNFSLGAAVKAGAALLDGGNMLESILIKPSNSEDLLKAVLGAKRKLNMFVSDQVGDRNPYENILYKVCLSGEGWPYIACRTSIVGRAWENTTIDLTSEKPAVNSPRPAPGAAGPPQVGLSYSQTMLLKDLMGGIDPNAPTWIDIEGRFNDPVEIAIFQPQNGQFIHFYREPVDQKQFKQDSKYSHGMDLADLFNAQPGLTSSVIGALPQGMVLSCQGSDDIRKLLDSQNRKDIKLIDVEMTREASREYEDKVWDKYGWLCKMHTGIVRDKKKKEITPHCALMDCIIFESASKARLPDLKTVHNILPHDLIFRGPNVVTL
# Atrial natriuretic peptide receptor 1 (Homo sapiens), sequence (P16066 whole entry, looked up): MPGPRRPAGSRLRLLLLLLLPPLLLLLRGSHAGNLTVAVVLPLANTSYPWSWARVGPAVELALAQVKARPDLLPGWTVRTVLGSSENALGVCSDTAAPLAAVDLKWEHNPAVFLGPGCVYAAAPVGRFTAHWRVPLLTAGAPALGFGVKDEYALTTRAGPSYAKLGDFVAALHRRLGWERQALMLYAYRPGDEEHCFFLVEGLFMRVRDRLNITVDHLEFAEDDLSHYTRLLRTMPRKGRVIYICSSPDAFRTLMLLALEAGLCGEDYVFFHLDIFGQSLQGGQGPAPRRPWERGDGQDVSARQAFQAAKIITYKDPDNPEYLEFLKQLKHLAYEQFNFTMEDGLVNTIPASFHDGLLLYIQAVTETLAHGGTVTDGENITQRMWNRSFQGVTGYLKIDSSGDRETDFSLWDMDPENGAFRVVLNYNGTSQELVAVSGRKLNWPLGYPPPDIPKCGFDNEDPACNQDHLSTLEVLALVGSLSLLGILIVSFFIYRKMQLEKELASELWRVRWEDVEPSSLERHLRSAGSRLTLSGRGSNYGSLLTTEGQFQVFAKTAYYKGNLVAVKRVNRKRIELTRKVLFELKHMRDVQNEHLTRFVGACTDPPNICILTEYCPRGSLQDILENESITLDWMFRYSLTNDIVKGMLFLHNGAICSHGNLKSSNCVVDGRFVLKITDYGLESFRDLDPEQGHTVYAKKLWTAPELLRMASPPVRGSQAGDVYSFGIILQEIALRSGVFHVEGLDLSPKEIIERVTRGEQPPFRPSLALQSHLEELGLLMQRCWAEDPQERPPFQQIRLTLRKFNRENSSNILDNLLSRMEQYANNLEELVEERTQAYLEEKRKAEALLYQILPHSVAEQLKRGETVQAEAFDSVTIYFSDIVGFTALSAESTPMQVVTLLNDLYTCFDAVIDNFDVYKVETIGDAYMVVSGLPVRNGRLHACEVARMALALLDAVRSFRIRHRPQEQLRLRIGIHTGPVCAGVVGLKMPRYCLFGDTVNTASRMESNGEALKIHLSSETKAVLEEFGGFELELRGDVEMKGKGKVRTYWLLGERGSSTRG
# Atrial natriuretic peptide receptor 2 (Homo sapiens), sequence (P20594 whole entry, looked up): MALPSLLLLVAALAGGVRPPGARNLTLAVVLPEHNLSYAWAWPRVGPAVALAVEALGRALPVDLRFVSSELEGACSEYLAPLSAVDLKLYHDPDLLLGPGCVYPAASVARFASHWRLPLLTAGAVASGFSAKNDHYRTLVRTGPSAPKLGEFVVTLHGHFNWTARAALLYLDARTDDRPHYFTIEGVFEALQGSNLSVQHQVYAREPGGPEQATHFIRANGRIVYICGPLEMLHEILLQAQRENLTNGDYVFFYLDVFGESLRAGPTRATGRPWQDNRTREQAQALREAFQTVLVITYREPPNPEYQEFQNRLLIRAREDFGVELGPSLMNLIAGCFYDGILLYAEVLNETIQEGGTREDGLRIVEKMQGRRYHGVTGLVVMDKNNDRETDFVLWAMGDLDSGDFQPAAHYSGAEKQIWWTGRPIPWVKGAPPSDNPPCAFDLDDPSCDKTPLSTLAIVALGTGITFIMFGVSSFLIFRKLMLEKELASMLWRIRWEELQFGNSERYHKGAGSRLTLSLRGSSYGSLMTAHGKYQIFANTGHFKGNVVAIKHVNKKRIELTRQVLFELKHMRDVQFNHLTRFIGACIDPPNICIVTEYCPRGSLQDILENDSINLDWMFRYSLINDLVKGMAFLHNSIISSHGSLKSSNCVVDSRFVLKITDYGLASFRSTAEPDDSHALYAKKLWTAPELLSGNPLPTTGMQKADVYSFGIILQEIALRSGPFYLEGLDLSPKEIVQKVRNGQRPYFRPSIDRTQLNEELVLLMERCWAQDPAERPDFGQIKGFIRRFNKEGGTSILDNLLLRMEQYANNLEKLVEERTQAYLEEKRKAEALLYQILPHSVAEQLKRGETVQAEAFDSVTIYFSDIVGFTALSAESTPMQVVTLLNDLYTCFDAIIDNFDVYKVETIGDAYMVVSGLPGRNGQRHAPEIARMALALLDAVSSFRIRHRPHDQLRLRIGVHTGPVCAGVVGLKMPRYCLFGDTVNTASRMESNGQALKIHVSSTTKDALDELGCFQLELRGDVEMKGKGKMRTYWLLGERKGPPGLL
compound,measurement,setting,value
CC(=Cc1csc(C)n1)[C@@H]1C[C@H]2O[C@]2(C)CCC[C@H](C)[C@@H](O)[C@@H](C)C(=O)C(C)(C)[C@@H](O)CC(=O)O1,Potency,[1],1 nM (active)
same,Potency,[2],inactive
same,Potency,[3],inactive
same,Potency,[4],inactive
same,Potency,[5],inactive
same,Potency,[6],3.7 nM (active)
same,Potency,[7],29.6 nM (active)
COc1ccc2c(c1)[C@]13CCCCC1C(C2)N(C)CC3 (stereo partly drawn),Potency,[1],inactive
same,Potency,[8],inactive
same,Potency,[2],inactive
same,Potency,[4],inactive
same,Potency,[5],inactive
same,Potency,[6],inactive
same,Potency,[9],inactive
same,Potency,[7],inactive
same,Potency,[10],inactive
C[C@@H](N)Cc1cnc[nH]1,Potency,[11],inactive
same,Potency,[12],inactive
same,Potency,[13],inactive
same,Potency,[8],inactive
same,outcome,[14],inactive
same,outcome,[15],inactive
same,Potency,[16],inactive
same,outcome,[17],inactive
same,Potency,[2],inactive
same,Potency,[3],inactive
same,Potency,[4],inactive
same,Potency,[5],inactive
O=C(O)[C@@H]1CCN1,Potency,[11],inactive
same,Potency,[12],inactive
same,Potency,[13],inactive
same,Potency,[8],inactive
same,outcome,[14],inactive
same,outcome,[15],inactive
same,Potency,[16],inactive
same,outcome,[17],inactive
same,Potency,[2],inactive
same,Potency,[3],inactive
same,Potency,[4],inactive
same,Potency,[5],inactive
CC1=C(O)C(=O)C=C2C1=CC=C1[C@@]2(C)CC[C@@]2(C)[C@@H]3C[C@](C)(C(=O)O)CC[C@]3(C)CC[C@]12C,Potency,[1],2960 nM (active)
same,Potency,[8],2960 nM (active)
same,Potency,[3],19300 nM (active)
same,Potency,[5],7690 nM (active)
same,Potency,[6],7390 nM (active)
same,Potency,[9],935 nM (active)
same,Potency,[7],935 nM (active)
same,Potency,[10],1180 nM (active)
S=C(SSC(=S)N1CCCCC1)N1CCCCC1,Potency,[1],inactive
same,Potency,[6],938 nM (active)
same,Potency,[9],26.6 nM (active)
same,Potency,[10],26.6 nM (active)
CCOC(=O)c1c(C(C#N)=CN)c2ccc(Cl)c(Cl)c2n1C,Potency,[1],inactive
same,Potency,[8],inactive
same,Potency,[3],10900 nM (active)
same,Potency,[5],inactive
same,Potency,[6],inactive
same,Potency,[10],inactive
CC=C(C)C(=O)N[C@@H](c1ccccc1)[C@@H](O)C(=O)O[C@H]1C[C@@]2(O)[C@@H](OC(=O)c3ccccc3)[C@@H]3[C@]4(OC(C)=O)CO[C@@H]4C[C@H](O)[C@@]3(C)C(=O)[C@H](OC(C)=O)C(=C1C)C2(C)C,Potency,[1],33.2 nM (active)
same,Potency,[8],3.3 nM (active)
same,Potency,[2],inactive
same,Potency,[3],3.4 nM (active)
same,Potency,[6],1.3 nM (active)
same,Potency,[9],3.7 nM (active)
COc1cc([C@@H]2c3cc4c(cc3[C@@H](O)C3COC(=O)C32)OCO4)cc(OC)c1O (stereo partly drawn),Potency,[1],118 nM (active)
same,Potency,[2],inactive
same,Potency,[3],86.3 nM (active)
same,Potency,[4],172 nM (active)
same,Potency,[5],153 nM (active)
same,Potency,[6],370 nM (active)
same,Potency,[7],14.8 nM (active)
same,Potency,[10],37.2 nM (active)
CC(C)[C@]12O[C@@H]1[C@@H]1O[C@]13[C@]1(O[C@H]1C[C@@H]1C4=C(CC[C@@]13C)C(=O)OC4)[C@H]2O,Potency,[1],1 nM (active)
same,Potency,[2],inactive
same,Potency,[3],inactive
same,Potency,[4],inactive
same,Potency,[5],inactive
same,Potency,[7],1 nM (active)
same,Potency,[10],1 nM (active)
C[C@@H]1CC[C@@]2(OC1)O[C@H]1C[C@H]3[C@@H]4CC=C5C[C@@H](O[C@@H]6O[C@H](CO)[C@@H](O[C@@H]7O[C@@H](C)[C@H](O)[C@@H](O)[C@@H]7O)[C@H](O)[C@@H]6O[C@@H]6O[C@@H](C)[C@H](O)[C@@H](O)[C@@H]6O)CC[C@]5(C)[C@@H]4CC[C@]3(C)[C@@H]1[C@H]2C,Potency,[1],18700 nM (active)
same,Potency,[8],3720 nM (active)
same,Potency,[2],inactive
same,Potency,[4],inactive
same,Potency,[5],inactive
same,Potency,[6],13100 nM (active)
same,Potency,[9],7430 nM (active)
same,Potency,[7],5260 nM (active)
same,Potency,[10],3720 nM (active)
C/C=C(/C)C(=O)O[C@H]1C(C)=C2[C@H]([C@@H]1OC(=O)CCCCCCC)[C@@](C)(OC(C)=O)C[C@H](OC(=O)CCC)[C@@]1(O)[C@H]2OC(=O)[C@@]1(C)O,Potency,[1],2060 nM (active)
same,outcome,[14],inactive
same,outcome,[15],inactive
same,Potency,[16],inactive
same,outcome,[17],inactive
C[C@](O)(COc1ccc(C#N)cc1)C(=O)Nc1ccc(C#N)c(C(F)(F)F)c1,Potency,[1],inactive
same,Potency,[8],inactive
same,Potency,[2],inactive
same,Potency,[3],38500 nM (active)
same,Potency,[6],inactive
CCOC(=O)Nc1ccc(NCc2ccc(F)cc2)cc1N,Potency,[1],inactive
same,Potency,[8],inactive
same,Potency,[3],5440 nM (active)
same,Potency,[4],1370 nM (active)
same,Potency,[5],1530 nM (active)
same,Potency,[6],inactive
same,Potency,[9],inactive
same,Potency,[7],inactive
same,Potency,[10],18700 nM (active)
CC(C)(O)C(=O)Nc1ccc([N+](=O)[O-])c(C(F)(F)F)c1,Potency,[1],inactive
same,Potency,[8],inactive
same,Potency,[6],inactive
same,Potency,[9],18700 nM (active)
same,Potency,[10],11800 nM (active)
CC(=O)[O][Hg][c]1ccccc1,Potency,[1],259 nM (active)
same,Potency,[6],1870 nM (active)
same,Potency,[9],1680 nM (active)
same,Potency,[10],106 nM (active)
COc1ccc(N(C(=O)Oc2c(C)cccc2C)c2ccnc(Nc3ccc(N4CCN(C)CC4)cc3)n2)c(OC)c1,Potency,[1],inactive and 20.6 µM (active)
same,Potency,[8],inactive
same,Potency,[2],inactive
same,Potency,[5],inactive
same,Potency,[6],inactive
same,Potency,[7],8330 nM (active)
same,Potency,[10],935 nM (active)
